A short description of assay [1]: Cell Viability - Jurkat (AID 426;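 active means dose-dependent loss of cell ATP signal giving a full or clear fitted curve, ranked by lower potency value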; further: potency means the concentration at half of the fitted maximal effect). The conditions noted are these: qHTS. An outline of the steps:
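Cytotoxicity was scored as loss of cellular ATP, measured by luciferase-based luminescence, in Jurkat clone E6-1 cells after 40 h compound treatment; tamoxifen and doxorubicin served as positive controls.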

Assay [2] is described as follows: Cell Viability - Hek293 (AID 427;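 active means compounds whose dose-response curve shows a full or clear partial loss of cell viability, called from curve shape rather than a numeric limit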;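 further: potency means the concentration at half of the fitted maximal effect; cells exposed to compound for 40 hours at 37 °C before reading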). The conditions noted are these: qHTS. An outline of the steps: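 HEK293 cells in complete medium were exposed to compound for 40 hr at 37 °C, then cellular ATP was read by CellTiter-Glo luminescence. Data were normalized to DMSO (basal) and 100 uM tamoxifen (100% inhibition), and AC50 came from Hill fits.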
Assay [3] can be described thus: Cell Viability - HepG2 (AID 433; calls by dose curve;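 further: potency means the concentration at half of the fitted maximal effect; potency for ATP loss meaning cytotoxicity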). The conditions noted are these: qHTS. An outline of the steps: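 Cytotoxicity is scored as loss of intracellular ATP in HepG2 cells exposed to compounds for 40 h. Concentration-response curves, normalized to DMSO and 100 uM tamoxifen, give AC50 values.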
(Quantitative high-throughput screening tests each substance at several concentrations.)

Assay [4] is described as follows: Cell Viability - HUV-EC-C (AID 542). Further: on the % scale 0 is the no-effect control and ±100 the full control effect; nearly all actives have a fitted effect of over 35% in size. The conditions noted are these: HUV-EC-C endothelial cell viability, qHTS; series mostly up to 92.2 µM. An outline of the steps:
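Concentration-dependent ATP loss in HUV-EC-C cells is the measure. Exposure lasts 40 hr at 37 °C; luminescence follows CellTiter-Glo addition, and Hill fits give AC50.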

Assay [5] in a line: Cell Viability - H-4-II-E (AID 543). Further: on the % scale 0 is the no-effect control and ±100 the full control effect; nearly all actives have a fitted effect of over 35% in size. The conditions noted are these: H-4-II-E rat hepatoma viability; series mostly up to 92.2 µM. Summed up:
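AC50 from Hill-modelled qHTS concentration-response curves. H-4-II-E rat hepatoma cells in complete medium, 40 hr exposure at 37 °C, viability by CellTiter-Glo ATP luminescence.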

The nature of assay [6]: Cell Viability - SH-SY5Y (AID 544). Further: nearly all actives have a fitted effect of over 55% in size. The note with it: SH-SY5Y neuroblastoma cell viability; series mostly up to 92.2 µM. Summed up: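 Quantitative HTS in SH-SY5Y neuroblastoma cells, 40 hr treatment at 37 °C, ATP content by luciferase luminescence; AC50 from Hill fits.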
Assay [7] can be described thus: Cellular Toxicity (caspase-3) SHSY5Y (AID 657). The note with it: SH-SY5Y caspase-3 activation, DMSO zero, 10 µM staurosporine = 100%; series mostly up to 91.7 µM. Summed up:
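Cells plated and incubated 5 h at 37 °C, dosed over a concentration range, incubated 16 h, then given Caspase-Glo 3/7 reagent for 1 h at room temperature before luminescence reading. Staurosporine (10 uM) defined full stimulation.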

The nature of assay [8]: Cellular Toxicity (caspase-3) SK-N-SH (AID 661). The note with it: SK-N-SH caspase-3 activation, qHTS, DMSO as zero, staurosporine as full; series mostly up to 91.7 µM. Summed up:
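Apoptosis readout in SK-N-SH neuroblastoma: Caspase-Glo 3/7 luminescence following 16 hr treatment in complete culture medium. Normalization used DMSO and 10 uM staurosporine controls.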

A short description of assay [9]: Cellular Toxicity (caspase-3) H-4-II-E (AID 663).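 Further: cells exposed to compound for 16 hr before readout.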 The conditions noted are these: H-4-II-E rat hepatoma; Potency: caspase-3 activation; series mostly up to 92.2 µM. An outline of the steps:
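H-4-II-E rat hepatoma, 1500 cells/well, 5 hr settle at 37 °C; compound 16 hr, 37 °C, complete medium; Caspase-Glo 3/7, 20 min RT; luminescence. DMSO = 0%, 100 uM tamoxifen = 100%; Hill-equation AC50.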

A short description of assay [10]: Cellular Toxicity (caspase-3) N2a (AID 665).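 Further: compound exposure lasted 16 h at 37 °C before readout.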 The note with it: N2a cells, luminescence, normalized: DMSO 0%, 10 µM staurosporine 100%; series mostly up to 92.2 µM. Summed up:
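Concentration-response qHTS: compound-induced caspase-3/7 luminescence in N2a cells (16 h, 37 °C), relative to DMSO and 10 uM staurosporine controls; AC50 obtained using the standard Hill equation.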

Assay [11] can be described thus: Cellular Toxicity (caspase-3) NIH 3T3 (AID 666).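 Further: caspase signal read after 16 h compound exposure; 0% = DMSO basal and 100% = 100 µM tamoxifen stimulation.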 The conditions noted are these: NIH 3T3 caspase-3 activation, apoptosis/toxicity, 0% DMSO, 100% is 100 µM tamoxifen; series mostly up to 92.2 µM. An outline of the steps:
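Activity: caspase-3/7 induction, NIH 3T3 cells, 16 hr treatment at 37°C, luminescent Caspase-Glo detection; AC50 via Hill equation.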

Assay [12] is described as follows: MultiTox-Fluor Cytotoxicity Assay - LYMP1-001 - Dead Cells (AID 946).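 Further: 0% = DMSO and 100% = tetraoctylammonium bromide.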 The conditions noted are these: LYMP1-001 lymphoblastoid cells, dead-cell protease fluorescence; series mostly up to 92.2 µM. An outline of the steps:
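LYMP1-001 lymphoblastoid cells (2500/well) treated 16 h at 37 C. Dead-cell protease cleavage of bis-AAF-R110 read at Ex/Em 485/520. Normalized to DMSO and 15 uM tetraoctylammonium bromide; AC50 from Hill fits.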

Assay [13] is described as follows: Cell Viability - LYMP1-002 - Assay at 16 hr (AID 948).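 Further: 0% = DMSO alone and full effect = 92 µM tetraoctylammonium bromide.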 The conditions noted are these: LYMP1-002 lymphoblastoid cell viability; series mostly up to 92.2 µM. An outline of the steps: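 Acute cytotoxicity is scored as a concentration-dependent fall in intracellular ATP in a human lymphoblastoid line (LYMP1-002) after 16 hr compound exposure at 37 C, measured by luciferase luminescence.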

Assay [14] in a line: MultiTox-Fluor Cytotoxicity Assay - LYMP1-002 - Live Cells (AID 955). Further: on the % scale 0 is the no-effect control and ±100 the full control effect. The note with it: LYMP1-002 lymphoblastoid live-cell protease fluorescence viability; series mostly up to 46.1 µM. An outline of the steps: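 In this qHTS viability format, lymphoblastoid cells (LYMP1-002, human) received compound for 16 hr at 37 C. Fluorogenic GF-AFC cleavage by viable cells was detected at 405/510 nm after 1 h at room temperature.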

Assay [15] can be described thus: MultiTox-Fluor Cytotoxicity Assay - LYMP1-003 - Dead Cells (AID 961).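 Further: 0% = DMSO and 100% = tetraoctylammonium bromide; nearly all actives have a fitted effect of over 70% in size.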 The conditions noted are these: LYMP1-003 lymphoblastoid cells, dead-cell protease fluorescence; series mostly up to 92.2 µM. Summed up: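 LYMP1-003 human lymphoblastoid cells (2500/well) exposed to compound 16 h at 37 C in complete medium; dead-cell protease read with bis-AAF-R110 fluorescence (Ex/Em 485/520) after 60 min at room temperature. Normalized to DMSO and 15 uM tetraoctylammonium bromide; AC50 from Hill fit.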

A short description of assay [16]: Cell Viability - LYMP2-003 (AID 965).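 Further: cells exposed to compounds for 24 h before reading; 0% = DMSO only and full effect = 92 µM tetraoctylammonium bromide; nearly all actives have a fitted effect of over 50% in size.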 The conditions noted are these: LYMP2-003 lymphoblastoid cell viability; series mostly up to 92.2 µM. An outline of the steps: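 Acute cytotoxicity is scored as a concentration-dependent drop in intracellular ATP, measured by luciferase luminescence in human lymphoblastoid cells treated for 24 hours at 37 C. AC50 values derive from Hill-equation modelling.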

Assay [17] in a line: Cell Viability - LYMP2-020 (AID 986).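 Further: cells exposed to compound for 24 h at 37 °C; plate controls were DMSO only for no effect and tetraoctylammonium bromide at 92 µM for full effect; nearly all actives have a fitted effect of over 55% in size.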 The conditions noted are these: series mostly up to 92.2 µM. An outline of the steps:
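Cells at 2500 per well receive a 24 hr compound exposure at 37 C. Viability is measured as ATP-dependent luciferase luminescence, with AC50 modeled from qHTS concentration-response curves.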

The nature of assay [18]: Cell Viability - LYMP2-022 (AID 987).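 Further: 0% = DMSO alone and full effect = tetraoctylammonium bromide at 92 µM; nearly all actives have a fitted effect of over 55% in size.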 The note with it: LYMP2-022 lymphoblastoid cell viability; series mostly up to 92.2 µM. Summed up: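 In this qHTS cytotoxicity screen, compound titrations were incubated 24 hr at 37 C with human lymphoblastoid cells in complete medium. Luciferase-based ATP luminescence provided the viability signal.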
Assay [19] in a line: Cell Viability - LYMP2-024 (AID 988).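 Further: plate controls were DMSO only for no effect and 92 µM tetraoctylammonium bromide for full effect; nearly all actives have a fitted effect of over 60% in size.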 The note with it: LYMP2-024 lymphoblastoid cell viability; series mostly up to 92.2 µM. Summed up:
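Cells at 2500 per well received compound for 24 hr after a 5 hr settling period. Viability was scored by CellTiter-Glo luminescence, with AC50 from Hill fits.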

The nature of assay [20]: qHTS assay for small molecule antagonists of retinoid X receptor alpha signaling (AID 588546).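 Further: cells stimulated with 9-cis-retinoic acid as agonist; on the % scale 0 is the no-effect control and ±100 the full control effect.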 The note with it: HEK293T RXRa-UAS-bla, beta-lactamase ratio, antagonist mode; measured here: W530 green channel, cytotoxicity proxy. An outline of the steps:
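Beta-lactamase reporter inhibition, read as CCF4 fluorescence ratio (ex 405, em 460/530 nm) after 2 h at RT. HEK293T UAS-bla cells, 2500/well, were stimulated with 9-cis-RA at 500 or 100 nM final alongside test compound for 18 h at 37 C.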

Each structure is given as a SMILES string. Values joined by “and” are separate entries in the source; they are usually repeats but may differ in a detail not shown here. Equal entries are not always repeated. Inconclusive results are not listed. Active and inactive are the calls of the source. Unless noted, the call rests on the fitted dose curve; in most records, active means well fitted curve in the direction sought with a large enough effect; inconclusive means small, poorly fitted or top-dose-only effect, or another doubt; inactive means no such curve, though single readings can be large; an effect the other way counts as inactive or inconclusive. Some results are limits rather than exact numbers.

On to `CCCCC(CC)CN` (stereo not given), for which the Potency in assay [1], in [2] and in assay [3] was > 92 µM (inactive) each time. The call in assay [4], in [7], in assay [8], in [10] and in assay [11] was inactive. Also, the Potency result in [5], in assay [6], in [9], in assay [12], in assay [13] and in assay [14] was “inactive” in each case. The Potency entry in [15], in assay [16], in assay [17], in assay [18] and in assay [19] was “inactive” each time. For the same molecule, the max response in assay [20] is -4.73% and -4.29%.

With `COCC(=O)O`, the Potency in assay [1], in assay [2] and in [3] was > 92 µM (inactive) in each case. The call in assay [4], in [7], in [8], in assay [10] and in assay [11] was inactive. Also, the Potency result in assay [5], in assay [6], in assay [9], in assay [12], in assay [13] and in assay [14] was “inactive” in each case. Besides, the Potency result in assay [15], in assay [16], in [17], in assay [18] and in assay [19] was “inactive” each time. Besides, the max response in assay [20] is 10.5% and -3.07%.

With `OCCNCCO`, the Potency in [1], in assay [2] and in assay [3] was > 92 µM (inactive) in each case. The molecule was classed as inactive in [4], in assay [7], in assay [8], in assay [10] and in assay [11]. Moreover, the Potency entry in assay [5], in assay [6], in assay [9], in assay [12], in assay [13] and in [14] was “inactive” each time. Besides, the Potency result in [15], in assay [16], in assay [17], in [18] and in assay [19] was “inactive” throughout. For the same molecule, in assay [20], the max response was -14.5% and -2.92%.

For `Cc1ccc([N+](=O)[O-])cc1N`, the Potency in [1], in [2] and in assay [3] was > 92 µM (inactive) each time. Also, the molecule was called inactive in [4], in assay [7], in assay [8], in assay [10] and in assay [11]. Besides, the Potency result in [5], in [6], in assay [9], in assay [12], in assay [13] and in [14] was “inactive” each time. The Potency entry in [15], in assay [16], in assay [17], in assay [18] and in [19] was “inactive” throughout. Besides, in assay [20], the max response was -2.85% and -10.6%.

Regarding `CCC(C)c1ccccc1O` (stereo not given), the Potency in [1], in assay [2] and in assay [3] was > 92 µM (inactive) each time. For the same molecule, the outcome in assay [4], in [7], in assay [8], in [10] and in [11] was inactive. Moreover, the Potency result in assay [5], in assay [6], in [9], in assay [12], in assay [13] and in assay [14] was “inactive” throughout. The Potency result in assay [15], in assay [16], in [17], in assay [18] and in assay [19] was “inactive” throughout. Besides, the max response in assay [20] was -6.22% and -6.2% and -6.14%.

For the origin of these results see PubChem BioAssay (NCATS).
